Growth data for eight compounds are collected here from PubChem BioAssay (NCI).

The panel holds about 83,000 compounds, 20% with a hit somewhere; the sample as a whole holds those more often.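 48-hour exposure, single concentration, 96-well plates; percent growth endpoint where 0 means no net growth. Active: below 10.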 A number with no mark means an inactive call. Active and inactive are the calls of the source.

Assay in all cases: NCI-60 one-dose screen, 48 h (100 = growth as untreated, 0 = no growth, -100 = all killed)
What all share (settings): 10 µM

The test system of assay [1] is HCT-15 colon.
Assay [2] has as its system HT29 colon.
Assay [3] relates to SNB-19 CNS.
The test system of assay [4] is U251 CNS.
Assay [5] deals with PC-3 prostate.
Assay [6] concerns SK-MEL-5 melanoma.
Assay [7] has as its system UACC-62 melanoma.
Assay [8] deals with SK-MEL-28 melanoma.
Assay [9] concerns SK-MEL-2 melanoma.
Assay [10] has as its system EKVX NSCLC.
In assay [11] the test system is SN12C renal.
For assay [12], the system named is UO-31 renal.
For assay [13], the system named is ACHN renal.
Assay [14] concerns CAKI-1 renal.
Assay [15] deals with A498 renal.
The subject of assay [16] is CCRF-CEM leukemia.
In assay [17] the test system is LOX IMVI melanoma.
In assay [18] the test system is TK-10 renal.
Assay [19] concerns MOLT-4 leukemia.
For assay [20], the system named is SNB-75 CNS.

For the compound `C=C1CCC2C3(C)COC(c4ccccc4F)OC3CCC2(C)C1C/C=C1/C(=O)OCC1O` (stereo not given), the growth is -20% (active) in assay [1]; -14.6% (active) in assay [2]; -93.4% (active) in [3]; -95.4% (active) in assay [4]; -17.5% (active) in assay [5]; -91.1% (active) in assay [6]. Moreover, the growth was -7.01% (active) in assay [7]; -66.1% (active) in [8]; -59.2% (active) in assay [9]; -51.6% (active) in assay [10]; -40.9% (active) in assay [11]; -96.5% (active) in assay [12]. Moreover, the growth in assay [13] is -99.4% (active); in assay [14], -40.7% (active); in assay [15], 101%; in assay [16], 15.1%.

`NC1=NC(c2ccccc2Cl)N=C(Nc2nn[nH]n2)N1` (stereo not given): the growth in [1] was 103%; in assay [2], 115%; in [3], 99.6%; in assay [4], 97.5%; in assay [5], 103%; in [6], 98%. Also, the growth in assay [7] was 94.1%; in assay [17], 94.2%; in assay [8], 124%; in [9], 116%; in [10] it was 96.2%; in assay [11], 107%. The growth is 99.6% in assay [18]; 103% in [13]; 94.5% in assay [14]; 104% in [15]; 151% in [16]; 124% in [19].

As for `CS(=O)(=O)Nc1ccc(-c2ccc3c(c2)ncn3-c2ccc(NC(=O)Nc3ccc(Cl)c(C(F)(F)F)c3)cc2)cc1`, the growth was -84.1% (active) in assay [2]; -42% (active) in assay [20]; -89.3% (active) in assay [3]; -87.4% (active) in [4]; -57.5% (active) in assay [5]; -97.7% (active) in [6]. Further, the growth in assay [7] is -85.8% (active); in [17], -97% (active); in [8] it was -78.1% (active); in [9] it was -83% (active); in assay [10], -60.3% (active); in assay [11], -68.7% (active). For the same compound, the growth in assay [12] was -65.1% (active); in assay [18] it was -6.45% (active); in assay [13], -63.7% (active); in [14], -55.2% (active); in [15], -85.9% (active); in [16] it was -31.7% (active).

Consider `COc1ccc(C(=O)/C=C/c2cc(C(F)(F)F)cc(C(F)(F)F)c2)cc1S(N)(=O)=O`, for which the growth in assay [1] is -58.6% (active); in assay [2], -59.9% (active); in assay [3], -100% (active); in assay [4], -68.1% (active); in assay [5] it was -14.4% (active); in assay [6], -98.4% (active). For the same compound, the growth was -73.4% (active) in assay [7]; -100% (active) in assay [17]; -98.2% (active) in [8]; -73.8% (active) in [9]; -93% (active) in assay [10]; -59.3% (active) in assay [11]. Also, the growth is -100% (active) in assay [12]; -89.8% (active) in assay [18]; -96.2% (active) in [13]; -83% (active) in [14]; 2.73% (active) in assay [15]; 10.7% in assay [16]. In addition, in assay [19], the growth is 2.98% (active).

With `Cc1ccc(C(C)C)cc1NC(=O)c1ccccc1N(C)C`, the growth was 74.6% in assay [2]; 112% in assay [20]; 93% in [3]; 87.6% in assay [4]; 73.7% in assay [5]; 86.8% in [6]. The growth in [7] is 63.1%; in [17] it was 86.8%; in [8], 92.9%; in assay [9], 86.8%; in [10], 81.1%; in [11], 88.1%. Moreover, the growth is 76.4% in [12]; 90.2% in assay [18]; 88.4% in assay [13]; 70.6% in assay [14]; 100% in [15]; 80.1% in [16].

In the case of `Cc1ccc(/C=C/C(=O)c2ccc(NC(=O)CSc3nnc(-c4c[nH]c5ccccc45)n3-c3ccccc3)cc2)c(C)c1`, the growth is 51.4% in assay [1]; 65.5% in [2]; 72.2% in assay [3]; 13.1% in [4]; 48.6% in assay [5]; 88.3% in assay [6]. In addition, the growth in assay [7] was 72.8%; in assay [17] it was 13.3%; in [8], 80.9%; in [9] it was 87.7%; in [10] it was 63.7%; in [11], 27.1%. The growth was 65.9% in [12]; 73.4% in assay [18]; 59.5% in assay [13]; 66.9% in assay [14]; 106% in [15]; 83.1% in assay [16]. In addition, in assay [19], the growth is 43.6%.

In the case of `Cc1ccc(C(=O)CSc2nnc(-c3c[nH]c4ccccc34)n2-c2ccccc2)cc1`, the growth in assay [1] is 43.8%; in assay [2], 7.13% (active); in assay [3], 19.7%; in [4], 9.78% (active); in assay [5] it was 43%; in assay [6] it was 32.9%. The growth in assay [7] was 23.9%; in assay [17] it was -19.5% (active); in assay [8], 49%; in assay [9], 84.7%; in assay [10], 53%; in assay [11] it was 24.9%. Moreover, the growth in assay [12] was 30.3%; in [18], -2.18% (active); in [13], 20.4%; in assay [14], 12.4%; in assay [15], 85.8%; in assay [16], 60.8%. The growth in [19] was 61.7%.

Consider `Cc1ccc(S(=O)(=O)c2nc(-c3ccccc3)oc2S(=O)(=O)CC(=O)N2CCCC2)cc1`, for which the growth in [1] was -78.2% (active); in assay [2] it was -81.7% (active); in [3], 68.2%; in assay [4], -77.5% (active); in assay [5], 4.7% (active); in assay [6] it was 26.5%. The growth in assay [7] was -85.4% (active); in assay [17] it was -91.3% (active); in [8], -100% (active); in assay [9], -50.6% (active); in assay [10] it was 5.22% (active); in assay [11] it was -85% (active). For the same compound, the growth in assay [12] was -100% (active); in assay [18], -99.7% (active); in [13] it was -100% (active); in assay [14], -100% (active); in [15] it was 90.1%; in assay [16], -64.4% (active).
